Hits are enriched below; roughly 9.4% of the tested compounds scored in any of these assays.
Pf growth 48h: inhibits P. falciparum growth in the first generation, 48 h | P. falciparum luciferase growth in erythrocytes, 48 h | Potency, µM (top dose mostly 28.7 µM), for the others: at the top dose activity change, negative = inhibition, actives largely listed as inhibitors | 310,000 compounds, 5.9% hits | AID 504832; further: on the % scale 0 is the no-effect control and ±100 the full control effect
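First compound was added to culture medium, then infected red cells at 0.1% parasitemia and 2% hematocrit (final). After incubation at 37 C under 5% CO2, luciferase detection reagent was dispensed and light output recorded.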
Pf growth 96h: P. falciparum growth inhibition at 96 hours | P. falciparum luciferase reporter growth, 96 h | Potency, µM (series often up to 28.7 µM), for inactives: top-dose activity change, negative = inhibition, hits mostly inhibitors | 320,000 compounds, 6.9% hits | AID 504834; further: on the % scale 0 is the no-effect control and ±100 the full control effect
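Plates of compound plus infected erythrocytes (2% hematocrit, 0.05% parasitemia final) incubate 96 hours, 37 C, 5% CO2. Detection reagent added; reduced luminescence from the parasites' luciferase reporter flags inhibition.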
AMA1-RON2 inh: disrupts binding of P. falciparum AMA1 to RON2 | AlphaScreen AMA1-biotinylated RON2 peptide binding | AID 720542 | Potency, µM (series often up to 58.2 µM), for inactives: at the top dose activity change, negative = inhibition, hits mostly inhibitors | 360,000 compounds, 0.2% hits;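 further: 0% = vehicle wells and -100% = peptide control; nearly all actives have a fitted effect of over 45% in size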
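AMA1 (3D7) with his tag at 25 nM final met compounds first, then biotinylated RON2 peptide at 25 nM; detection used donor plus acceptor beads, 10 µg/mL apiece, read by AlphaScreen after 30 min at room temperature.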
SARS PLP yeast: inhibitors of SARS-CoV papain-like protease in yeast; S. cerevisiae expressing SARS-CoV PLpro, growth rescue; Potency, µM (series often up to 32.9 µM), for the others: at the highest dose activity, positive = growth rescue, hits mostly activators; 330,000 compounds, 0.19% hits; calls by dose curve; further: 0% is about no effect; nearly all actives have a fitted effect of over 55% in size
The depositor's hits bear a star; ? = inconclusive; . = not tested or not shown; [ ] = remark or other dose. Unless noted, the call rests on the fitted dose curve; in most records, active means well fitted curve in the direction sought with a large enough effect; inconclusive means small, poorly fitted or top-dose-only effect, or another doubt; inactive means no such curve, though single readings can be large; an effect the other way counts as inactive or inconclusive. Potency means the concentration at half of the fitted maximal effect.

SMILES | Pf growth 48h | Pf growth 96h | AMA1-RON2 inh | SARS PLP yeast
N#C/C(=C\c1ccc(OCc2ccccc2)cc1)C(=O)Nc1nc2c(s1)CCN(Cc1ccccc1)C2 | 8.3µM* | ? | 7% | -21%
CCCC(=O)NC1CCCc2c1cnn2-c1ccc(C)c(C)c1 (stereo unspecified) | 7% | 3.3µM* | 1% | -13%
Nc1ncnc(N)c1N=Nc1ccccc1 | ? | 5% | -1% | -10%
CCCN(CC(=O)Nc1ccccc1C)C(=O)Cc1c[nH]c2ccccc12 | . | . | -8% | .
Cc1cc(NC(=O)c2cc3n(n2)C(C(F)(F)F)CC(c2ccco2)N3)no1 (stereo unspecified) | . | 10µM* | -2% | 8%
COc1ccc(-c2nn3c(-c4ccco4)nnc3s2)cc1OC | ? | -3% | -15% | -3%
O=C(Cc1ccc(S(=O)(=O)N2CCOCC2)s1)N1CCN(S(=O)(=O)c2cccc(Cl)c2)CC1 | 12µM* | ? | -5% | 0%
COc1ccc(CN2CCN(C(=O)c3ccco3)CC2)cc1OCc1ccccc1 | ? | 0.093µM* | ? | 1%
CCc1nnc(NC(=O)CSCc2cc(=O)n3nc(C(C)C)sc3n2)s1 | 12% | 36% | -3% | -7%
CCOC(=O)c1cnc(-n2nc(C)cc2C)nc1NC(C)c1ccccc1 (stereo unspecified) | 2.1µM* | ? | -2% | -3%
O=C(NCCN1CCCC1)c1ccc2c(c1)N(Cc1ccc(F)cc1)C(=O)c1ccccc1S2=O (stereo unspecified) | 12µM* | ? | 3% | -10%
COc1ccc(CCN2C(=O)c3[nH]nc(-c4ccccc4O)c3C2c2ccccc2)cc1OC (stereo unspecified) | 9.3µM* | 8.3µM* | 24% | 3%
COc1ccc(C(=O)CC(=O)c2ccc(C(C)(C)C)cc2)cc1 | 75% | 3% | 127% | .
Cc1noc(C)c1COc1ccc(C(=O)Nc2ncccc2O)cc1 | 7.4µM* | ? | 18% | 0%
CCN(Cc1ccccc1)C(=O)COC(=O)c1cnc(C)cn1 | 1% | 35% | 2% | 2%
Cc1ccccc1S(=O)(=O)Cc1ccc(C(=O)NCCN(Cc2ccccc2)C(C)C)o1 | 5.2µM* | -9% | -5% | 0%
O=S(=O)(c1ccccc1)N1CCC(n2cnc3ccccc32)CC1 | 10% | 25% | 19% | 4%
Cc1cccc(-n2c(SCC(=O)N3CC(=O)Nc4ccccc43)nc3ccccc3c2=O)c1 | 13µM* | ? | -22% | 1%
Cc1c(NC(=S)NC(NC(=O)C(C)C)C(Cl)(Cl)Cl)c(=O)n(-c2ccccc2)n1C (stereo unspecified) | ? | ? | -1% | ?
CCOc1ccc(NC(=O)CCNC(=O)N2C[C@H]3C[C@@H](C2)c2cccc(=O)n2C3)cc1 | 4% | 37% | -2% | 3%
Cc1ccc(C)c(NC(=S)Nc2ncccc2C)c1 | 40% | ? | 28% | -1%
COc1ccc(/C(O)=C/c2nc3ccc(C(=O)NCCc4cccc(C)c4)cc3[nH]c2=O)cc1OC | 4.7µM* | ? | 8% | 0%
CCOC(=O)NC(NC(=S)Nc1ccccc1[N+](=O)[O-])C(Cl)(Cl)Cl (stereo unspecified) | . | ? | -5% | 10%
COc1cc(-c2cc(-c3ccc(O)cc3)nc(N)c2C#N)ccc1O | ? | 5.9µM* | 7% | -1%
CCn1cc(C(=O)NCc2ccco2)c(=O)c2cc(S(=O)(=O)N3CCc4ccccc4C3)ccc21 | 9.3µM* | 5.2µM* | -8% | -5%
SMILES | Pf growth 48h | Pf growth 96h | AMA1-RON2 inh | SARS PLP yeast
CCN1CCN(c2cc(C)c3cc(NC(=O)c4cccs4)ccc3n2)CC1 | 2.1µM* | ? | -7% | -1%
CCCCOc1ccc(/C=C/C(=O)Nc2ccc([N+](=O)[O-])cc2C)cc1 | -22% | ? | -18% | 3%
COc1ccc(C2c3ccc(O)cc3Oc3ncn(CCN4CCOCC4)c(=N)c32)cc1 (stereo unspecified) | ? | -27% | -8% | 1%
CNS(=O)(=O)c1cccc(C(=O)OCC(=O)c2ccc(S(=O)(=O)N3CCCCC3)cc2)c1 | 13µM* | ? | 4% | 4%
O=C(NCc1ccc[n+](CCCCS(=O)(=O)[O-])c1)c1ccc(OC(F)F)cc1 | -2% | 26% | . | -3%
Cc1ccc(C(O)c2nccn2C)o1 (stereo unspecified) | 26% | 17% | 4% | 11%
O=C1[C@@H](Oc2ccccc2)[C@@H](c2ccccc2)N1c1cccnc1 | . | . | 1% | .
O=C1C=C(c2ccccc2)OC2(CCCC2)O1 | -4% | ? | -4% | -7%
c1cncc(C2Nc3ccccc3-c3nc4ccccc4n32)c1 (stereo unspecified) | . | 9% | 12% | -13%
CC(C)Oc1ccccc1-c1nc(SCC(=O)O)n[nH]1 | -3% | . | 0% | 5%
COc1cccc(C(=O)Nc2ccc3nc4n(c(=O)c3c2)CCCC4)c1 | 13% | 78% | 5% | 0%
COc1ccc(N=Cc2ccc(-c3ccccc3)o2)cc1 | 9% | 12µM* | ? | 0%
Cc1cccc(/C=N/NC(=O)c2ccccc2OCc2cccc(Br)c2)n1 | 15µM* | ? | 29% | -5%
O=c1[nH]c2ccccc2n1CCCN1CCC(n2c(=O)[nH]c3cc(Cl)ccc32)CC1 | 11µM* | 4.8µM* | -20% | 3%
Cc1ccc(OCc2nc(-c3ccccn3)no2)c(Br)c1 | 14% | 2.3µM* | 15% | -15%
O=[N+]([O-])c1ccc(/C=N/Nc2nc(NCc3ccccc3)nc(N3CCOCC3)n2)cc1 | 13µM* | 16% | 15% | 1%
COc1ccc(CNc2ncnc3cc(OC)c(OC)cc23)cc1 | 4.1µM* | 2.1µM* | -3% | 3%
CSc1ccc(C(=O)C2CCCN(C(=O)c3cccc(N4CCOCC4)c3)C2)cc1 (stereo unspecified) | -7% | ? | -15% | -5%
COc1cc(/C=C2\CC/C(=C\c3cc(OC)c(O)c(OC)c3)C2=O)cc(OC)c1O | ? | 6.6µM* | ? | 4%
Cc1cccc(C2c3[nH]c4ccccc4c3CCN2C(=O)Cc2nc(-c3ccccc3)n[nH]2)n1 (stereo unspecified) | 12µM* | 17% | -23% | 1%
Cc1ccc(S(=O)(=O)N2CCCC2=O)c(C)c1N(C)S(C)(=O)=O | 1% | 8.3µM* | 4% | 3%
Cc1nn(CCCC(=O)NCCc2ccc(Cl)cc2)c(=O)c2nn(-c3ccccc3)c(C)c12 | -13% | 13µM* | -16% | 3%
CS(=O)(=O)c1cccc(C(=O)Nc2ccc(S(=O)(=O)N3CCCCC3)cc2)c1 | ? | 9.3µM* | 5% | -3%
NNc1nc(NCc2ccccc2)nc(N2CCOCC2)n1 | ? | 125% | -2% | -8%
Cc1ccccc1Sc1ccc([N+](=O)[O-])cn1 | . | . | -18% | .
SMILES | Pf growth 48h | Pf growth 96h | AMA1-RON2 inh | SARS PLP yeast
COc1cccc(-c2cc(C(F)(F)F)n3nc(C(=O)N4CCCCC4c4cccnc4)cc3n2)c1 (stereo unspecified) | 3.7µM* | ? | -1% | -4%
CCc1c(C)nc2cc(-c3cc(OC)cc(OC)c3)nn2c1N1CCCC1 | ? | . | -1% | -28%
COc1ccc(C(=O)CSc2nc(C)cc(=O)[nH]2)cc1C | . | -28% | 2% | -1%
COC(=O)N/N=C(\C)c1ccc(Br)cc1 | . | 6% | 3% | 8%
CCCCC(=O)N1CCN(c2nc3ccc(OCC)cc3s2)CC1 | ? | 12µM* | -2% | -8%
O=c1[nH]c2cc3c(cc2cc1C(c1nnnn1C1CCCCC1)N1CCSCC1)OCCO3 (stereo unspecified) | 13µM* | 5% | 4% | 15%
O=C(Cc1ccc(Cl)cc1)Nc1ccccc1CO | -2% | -25% | 4% | -2%

Bioassay records as filed in PubChem BioAssay.
